Compound activity (PubChem BioAssay)
Rows were chosen to be rich in hits. Some 2.3% of all compounds tested hit in one or more screens of this group.
Coupling enz – inhibits coupling enzyme system, counter-screen for aldolase hits | coupling enzyme system counterscreen, AmpLite Red fluorescence | activity change, negative = inhibition, % at 58.2 µM, hits read low | actives 0.67% (n = 290,000) | AID 2472; in the data active = activity change below about -30%
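Final compound at 57.5 uM, incubated 10 min at RT with coupling enzyme reagent (glyceraldehyde-3-phosphate), then 20 min with substrate and AmpLite Red detection. Fluorescence read at 525/598 nm; tests interference with the coupling assay, not aldolase inhibition.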
Tau fluor cs – counter-screen for tau fibril formation inhibitors; tau K18 P301L Alexa594 fluorescence, heparin fibrillization; Potency, µM (titrated, usually from 57.7 µM), inactives show top-dose activity change, negative = decrease; actives 0.93% (n = 280,000); AID 1463; note: potency is the fitted concentration of half-maximal effect; nearly all actives have a fitted effect of over 55% in size
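Human K18 P301L tau (15 uM unlabeled plus 0.24 uM Alexa 594-labeled, final) in 100 mM sodium acetate pH 7 was mixed with compound and 20 uM heparin and incubated 6 hr at 37 C.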
Tau FP inhib – blocks human tau fibril formation measured by polarization | P10636 | actives 0.39% (n = 280,000) | K18 P301L tau heparin fibrillization, Alexa594 FP, 6 h | Potency, µM (titrated, usually from 57.7 µM), inactives show top-dose activity, negative = inhibition, actives largely listed as inhibitors; note: potency is the fitted concentration of half-maximal effect; nearly all actives have a fitted effect of over 55% in size
Target sequence (P10636 561-689 P618L limits assumed): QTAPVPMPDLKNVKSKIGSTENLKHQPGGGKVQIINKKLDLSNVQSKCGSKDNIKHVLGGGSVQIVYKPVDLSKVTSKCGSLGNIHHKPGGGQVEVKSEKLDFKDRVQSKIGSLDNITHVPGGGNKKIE
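Steps: dispense K18 P301L tau (15 uM plus 0.24 uM Alexa 594 tracer, final) in pH 7 sodium acetate; add compound; add heparin (20 uM final); incubate 6 hr, 37 C; add ThT (30 uM final); after 1 hr ambient, read FP.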
USP1-UAF1 inh – blocks the human USP1/UAF1 deubiquitinase complex; O94782; recombinant USP1/UAF1, Ub-Rhodamine cleavage fluorescence; Potency, µM (titrated, usually from 57.1 µM), without a hit: at the highest dose activity change, negative = inhibition, usual class: inhibitors; actives 0.23% (n = 390,000); AID 743255; note: potency is the fitted concentration of half-maximal effect; nearly all actives have a fitted effect of over 60% in size
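In this screen, compounds sit with the deubiquitinase complex (1nM) for 15 min at room temperature before Ub-Rho is added at 150nM final. Fluorescence rise is then followed for 6 reads every 60 seconds.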
Tau ThT inhib – tau fibrillization inhibition (ThT binding); Potency, µM (doses to about 57.4 µM), without a hit: at the highest dose activity, negative = inhibition, usual class: inhibitors; AID 1460; recombinant tau K18 P301L (four-repeat tau fragment), heparin-induced fibrillization, ThT fluorescence; P10636; actives 2.1% (n = 270,000); note: potency is the fitted concentration of half-maximal effect; nearly all actives have a fitted effect of over 55% in size
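Aggregation was driven by heparin (20 uM final) acting on recombinant tau […] bearing P301L in 100 mM sodium acetate pH 7; fibrils were detected with Thioflavin T.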
An asterisk follows results filed as active; ? = inconclusive; / = no result shown; [ ] = dose if it differs, or a comment. Unless noted, calls come from the whole dose curve; as a rule, active = well fitted curve in the direction sought with a large enough effect; inconclusive = small, poorly fitted or top-dose-only effect, or another doubt; inactive = no such curve, though single readings can be large; an effect the other way counts as inactive or inconclusive. % is set by controls: 0 for no effect and ±100 for the full control effect.

SMILES | Coupling enz | Tau fluor cs | Tau FP inhib | USP1-UAF1 inh | Tau ThT inhib
O=C(N=Nc1c(O)n(Cc2ccccc2)c2ccccc12)c1ccncc1 | 2 | -11% | 1% | -22% | 16µM*
COC(=O)C1=C(C(=O)OC)SC(=C2C(=S)C(C)(C)N(C(=O)C3CC3)c3ccccc32)S1 | -4 | ? | ? | -19% | 2.5µM*
O=C1OC2(c3cc(I)c(O)c(I)c3Oc3c2cc(I)c(O)c3I)c2c(Cl)c(Cl)c(Cl)c(Cl)c21 | 2 | / | / | / | /
C[C@H]1C(c2ccccc2)=NN(c2ccccc2)[C@@H]1CO | 0 | ? | ? | / | ?
COc1ccc(OC)c(CNC(=O)CCCn2nc(C)c3c(C)n(-c4ccc(C)cc4)nc3c2=O)c1 | / | 9% | 11% | -16% | 3%
COc1ccc(/C(C)=N/Nc2nc3ccccc3nc2C)cc1OC | -1 | ? | ? | -21% | 13µM*
COc1ccc(NC(=O)/C(C#N)=C/C=C/c2ccco2)cc1 | 0 | -7% | 9% | -2% | 7.1µM*
CC(C)Cn1c2c(c(O)c(C(=O)Nc3ccc(F)cc3)c1=O)CCCC2 | 2 | -10% | -8% | -19% | -10%
COc1cc(-n2nc(C)c3c2OC(N)=C(C#N)C3c2ccccc2)c(Cl)c(Br)c1O (centres undefined) | 6 | ? | 2% | -22% | 3.5µM*
CCn1c(-c2cc(-c3ccccc3)sc2N)n[nH]c1=S | -1 | 14µM*[quencher] | 10% | -15% | ?
COCCNC(=O)CSc1nnc(NC(=O)Nc2ccc(C)cc2)s1 | / | -7% | 0% | -12% | -1%
Cc1nc(NC(=O)c2ccccc2)sc1-c1csc(Nc2ccc(Cl)cc2Cl)n1 | 1 | ? | 7% | / | ?
CNC(=O)c1ccc(-c2sc3nc(N4CCOCC4)c4c(c3c2N)CC(C)(C)OC4)o1 | / | ? | 2% | -10% | ?
O=C(Nc1ccc(Br)c(C(F)(F)F)c1)c1ccccc1 | -3 | ? | ? | -16% | -18%
COc1cccc(C2CC(=O)N(c3ccc(F)cc3)C3=C2C(=O)OC3)c1OC (centres undefined) | / | -6% | -3% | 12% | 0%
CN(C)c1ccc(/C=N/Nc2ccc(-n3ccnc3)nn2)cc1 | -4 | ? | -9% | -13% | 5µM*
CC(C)c1onc(-c2c(Cl)cccc2Cl)c1COc1ccc(/C=C/c2cccc(C(=O)O)c2)c(Cl)c1 | 12 | / | / | / | /
COc1ccc(-c2[nH]c(-c3ccccc3)nc2SCC(=O)Nc2ccc3c(c2)OCCO3)cc1 | / | 8.9µM*[quencher] | ? | -25% | ?
Cc1cccc(OCCCC(=O)Nc2ccc(Br)cc2)c1 | -1 | -17% | -7% | -6% | 1%
O=S1(=O)N=C(Nc2ccc(N3CCOCC3)cc2)c2ccccc21 | -2 | -9% | ? | -21% | ?
O=C(COc1ccc(/C=N/NS(=O)(=O)c2ccccc2)cc1)Nc1cccc(Cl)c1 | -2 | 16µM*[quencher] | 8% | -24% | ?
COc1cc(SC)ccc1C(=O)Nc1cccc(S(=O)(=O)NC2=NCCC2)c1 | / | / | / | -17% | /
O=C1NC(=O)c2c1c(-c1ccccc1)cc1[nH]c3ccc(O)cc3c21 | -13 | / | / | / | /
CCOC(=O)CC(NS(=O)(=O)c1ccc2[nH]c3c(c2c1)CCCC3)c1ccccc1Cl (centres undefined) | / | ? | 20% | -16% | -11%
Cn1c(C(=O)c2ccccc2[N+](=O)[O-])nc2ccccc21 | -30* | -5% | -2% | -1% | 1%
SMILES | Coupling enz | Tau fluor cs | Tau FP inhib | USP1-UAF1 inh | Tau ThT inhib
OCCN(CCO)c1ccc(C(c2ccc(Cl)cc2)c2ccc(N(CCO)CCO)cc2Cl)c(Cl)c1 | 5 | 0% | 9% | -8% | 4%
COc1ccc(NCC(=O)N/N=C/c2cc([N+](=O)[O-])ccc2N2CCCC2)cc1 | -10 | ? | 18% | -21% | 11µM*
Fc1ccc(C2=CC(c3ccco3)n3ncnc3N2)cc1 (centres undefined) | 0 | -3% | -10% | ? | 1%
Nc1cc2nn(-c3ccccc3)nc2cc1Cl | -44* | ? | ? | ? | 3.5µM*
Cc1c(C(=O)O)cccc1-c1ccc(/C=C2/NC(=O)N(c3ccccc3)C2=O)o1 | -4 | -12% | 0% | -2% | -15%
COc1cc(/C=C2\SC(=O)N(Cc3ccc(Cl)cc3)C2=O)cc([N+](=O)[O-])c1O | 8 | -30% | -3% | ? | 13µM*
COc1ccc(C(=O)Nc2ccc(NC(=O)c3ccco3)cc2)cc1 | 0 | / | / | -1% | /
CSc1nc(-c2ccco2)nn1S(=O)(=O)c1ccc(C)cc1 | -34* | -2% | ? | -17% | -8%
CCSc1nnc(-c2ccncc2)o1 | / | -6% | -3% | -1% | -8%
O=C1N=c2ccccc2=C1c1sc(NS(=O)(=O)c2ccccc2)nc1O | 1 | ? | 5% | -26% | 7.1µM*
Cn1cccc1C(=O)N1CCC2(CCN(Cc3nccs3)CC2)CC1 | 3 | / | / | / | /
Clc1nnc(NN=C2CCCC2)c2ccccc12 | 0 | ? | -12% | ? | 25µM*
COc1ccc2c(c1)c1c(c(=O)n(-c3ccc(F)c(Cl)c3)c(=O)n1Cc1cccc(C)c1)n2C | / | 11% | 3% | ? | 13%
CN=c1nc(-c2ccccc2)n(-c2ccccc2)s1 | / | -16% | ? | -17% | 22µM*
Cn1c(-c2ccccc2)c(/C=N/NC(=O)c2ccc(O)cc2)c2ccccc21 | -3 | 20µM*[quencher] | 2% | -22% | ?
COc1ccc(NCCNc2ccc(OC)cc2)cc1 | -35* | -19% | -7% | ? | ?
COc1ccc(O)c(-c2cc(-c3cccc(Br)c3)n[nH]2)c1 | 0 | 14µM*[quencher] | 2% | -18% | ?
COc1ccc(/C=N\Nc2ccc([N+](=O)[O-])cc2)c(C(=O)O)c1OC | 4 | -18% | 6% | -13% | 13µM*
COc1ccc(N2CCN(C(=O)CSc3c4c(nc5ccc(Cl)cc35)CCCC4)CC2)cc1 | / | ? | -5% | -23% | 14µM*
CC(=O)Oc1cc2c(C(=O)NCCCN3CCOCC3)c(C)oc2c2ccccc12 | -38* | -26% | -4% | -19% | ?
Cc1ccc(-n2c(C)cc(-c3csc(N)n3)c2C)cc1 | 0 | -24% | -3% | -5% | ?
CN(C)CC/C=C1/c2ccccc2Sc2c(O)cc(Cl)cc21 | -31* | 4% | 4% | -16% | 13%
CN1CC=C2C(C#N)=C(N)C(C#N)(C#N)[C@H](c3ccoc3)[C@H]2C1 | -31* | ? | ? | ? | 22µM*
